This is part of a sample that, as a whole, favours compounds with a hit. Of some 83,000 tested, about 20% had one in any assay.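 Interpretation: 100, growth as untreated; towards 0, rising growth inhibition; 0, no net growth; 0 to -100, cell death. Compounds scoring below 10 were considered active.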 A number with no mark means an inactive call. The source made the active and inactive calls.
Key:
Assay in all cases: NCI-60 one-dose screen, 48 h (100 = growth as untreated, 0 = no growth, -100 = all killed)
Details in all cases: 10 µM unless noted
SK-MEL-2 melanoma = system: SK-MEL-2 melanoma
EKVX NSCLC = system: EKVX NSCLC
SN12C renal = system: SN12C renal
UO-31 renal = system: UO-31 renal
TK-10 renal = system: TK-10 renal
ACHN renal = system: ACHN renal
A498 renal = system: A498 renal
CCRF-CEM leukemia = system: CCRF-CEM leukemia
MOLT-4 leukemia = system: MOLT-4 leukemia
SR leukemia = system: SR leukemia

Compound	growth (SK-MEL-2 melanoma)	growth (EKVX NSCLC)	growth (SN12C renal)	growth (UO-31 renal)	growth (TK-10 renal)	growth (ACHN renal)	growth (A498 renal)	growth (CCRF-CEM leukemia)	growth (MOLT-4 leukemia)	growth (SR leukemia)
CC(C)(C)c1nn(-c2ccccc2)c2c1COCN2Cc1ccc(Cl)cc1	94.1%	98.8%	96.7%	85.2%	117%	89.1%	85.1%	64.5%	68.1%	47.2%
CCOC(=O)c1c(C(F)(F)F)n([O-])c2ccc(Cl)cc2[n+]1=O	-57.2% (active)	-8.8% (active)	-21.4% (active)	-44.3% (active)	-92.7% (active)	-97.8% (active)	-76.4% (active)	-45.7% (active)	-48.5% (active)	-33.6% (active)
CC(=O)OCC1OC(OC2C(COC(C)=O)OC(OCCC[S-])C(OC(C)=O)C2OC(C)=O)C(OC(C)=O)C(OC(C)=O)C1OC(C)=O.[Au+].c1ccc(CN2[CH-]N(Cc3ccccc3)C(c3ccccc3)=C2c2ccccc2)cc1 (stereo not given)	13.4%	28.1%	9.26% (active)	9.47% (active)	38.5%	15.1%	-1.67% (active)	11.5%	15.3%	11%
COC(=O)c1ccc(NC(=O)CSc2nc(-c3ccc(F)cc3)nc3ccccc23)cc1	99.8%	91.4%	79.3%	82.3%	113%	97.4%	99.6%	85.7%	89%	78%
COc1cc(/C=C/C(=O)/C=C/c2cc3ccc(Cl)cc3[nH]c2=O)ccc1O	89.1%	94.4%	63.9%	60.3%	98%	64.8%	78.8%	23%	30.3%	10.8%
COc1ccc(NC(=O)c2ccc(Nc3ncnc4[nH]c(C)c(C)c34)cc2)cc1	99.2%	102%	95.6%	97.5%	93.7%	107%	92.7%	112%	95.1%	89.3%
COc1cc(NC(=O)COc2cc(C)nc3ccc(OC)cc23)cc(OC)c1	92.2%	91.5%	88.9%	69.8%	96.5%	82%	63.7%	82%	89.9%	-8.57% (active)
Nc1c(C(=O)Nc2cccc3ccccc23)sc2nc3c(cc12)CCCCCC3	5.93% (active)	41.6%	46%	55%	55.3%	57.4%	-4.7% (active)	11.2%	21%	19.1%
CC(C)(C)c1ccc2oc(=O)n(SC(Cl)(Cl)Cl)c2c1	93.9%	92.2%	102%	94.9%	92.4%	106%	109%	83.5%	77.2%	92.3%
CN1CC=C(c2cc(NC(=O)Nc3ccc(Oc4ccnc(NC(=O)C5CC5)c4)c(F)c3)cc(C(F)(F)F)c2)CC1	-42.8% (active)	-19.9% (active)	2.74% (active)	-1.84% (active)	-2.39% (active)	-1.41% (active)	-27.9% (active)	1.49% (active)	-4.01% (active)	-18.3% (active)
CC(=O)c1ccc(NC(=O)CSc2nnc(-c3cc(-c4ccc(Cl)cc4)nc4ccccc34)o2)cc1	87.3%	97.3%	37.9%	86.6%	83.7%	89.8%	105%	60.8%	66.6%	0.55% (active)
COc1ccc2oc(=O)cc(-c3c(C#N)c(N)n4nc(N)c(C#N)c4c3C#N)c2c1	91.7%	100%	103%	94.4%	90.4%	101%	113%	106%	86%	115%
COCCc1n(Cc2ccc3ccccc3c2)c2ccccc2[n+]1Cc1ccc2ccccc2c1	-61.6% (active)	4.7% (active)	-68% (active)	-18.7% (active)	-80.9% (active)	20.3%	-19.1% (active)	-9.95% (active)	-43.4% (active)	-57% (active)
Clc1ccc2c(NCCCNC3CCCCC3)ccnc2c1	107%	66.2%	97%	83%	111%	116%	98.9%	67.7%	6.38% (active)	46.8%
O=S(=O)(Nc1nccs1)c1ccc(Nc2nc(-c3ccncc3)cs2)cc1	105%	107%	97.4%	101%	120%	99.5%	113%	104%	117%	111%
COc1cc(C2=N/C(=C\c3cc4ccccc4nc3Oc3ccccc3)C(=O)N2C(=N)N)cc(OC)c1OC	84.7%	72.1%	43.1%	55.3%	80.6%	61.9%	69%	87.3%	85.1%	63.8%
COCCOCCOCc1n(Cc2ccc3ccccc3n2)c2ccccc2[n+]1Cc1ccc2ccccc2n1	-8.51% (active)	71.6%	11.4%	67.3%	37.6%	97.6%	78.1%	31.6%	26.3%	9.58% (active)
COc1ccc2nc(-c3ccc(OC)c(OC)c3)cc(-c3nnc(SCC(=O)Nc4ccc(/C(C)=N\O)cc4)n3-c3ccccc3)c2c1	80.7%	88.8%	80.7%	54.2%	65.9%	75.5%	77.9%	40%	33.8%	54.7%
Nc1ccc(C2=NN(C(=O)c3cc(-c4ccc(Cl)cc4)nc4ccccc34)C(c3ccccc3)C2)cc1 (stereo not given)	37.1%	40.4%	51.2%	49.5%	58.5%	51.5%	30%	24.1%	41.2%	25.9%
Cc1cc(C)cc(Nc2nccc(-c3c(-c4ccc(F)cc4)ncn3C3CCNCC3)n2)c1	21.4%	27.4%	16.5%	-28.6% (active)	17.8%	4.78% (active)	53.2%	-12.6% (active)	-14.2% (active)	-31% (active)
O=C1NC(SCc2ccc(F)cc2)=N/C1=C/c1cccc(OCc2ccc(Cl)cc2)c1	99.4%	66.3%	22.1%	-38.2% (active)	-5.9% (active)	-53.7% (active)	-5.28% (active)	54.8%	51.2%	20.6%
O=C(Nc1cc(Br)ccn1)c1cc2cc(Nc3nc(-c4ccccc4)nc4ccccc34)ccc2oc1=O	90.8%	109%	110%	75.4%	106%	103%	112%	107%	100%	82.2%
C#Cc1ccccc1NC(=O)c1sc2nc3c(cc2c1N)CCCCCC3	85.4%	69.5%	58.5%	50.1%	63.2%	31.1%	68.5%	60.7%	67.1%	12.3%
COc1cc(-c2csc(NC(=O)Nc3ccc(Cl)cc3)n2)cc(OC)c1OC	29.3%	26%	27.5%	16.9%	26.6%	18.3%	21.7%	6.31% (active)	-17% (active)	33.7%
COc1cc(/C=C/C(=O)/C=C/c2cc3ccc(Cl)cc3n(Cc3ccccc3)c2=O)ccc1O	-13.2% (active)	8.91% (active)	-18.4% (active)	-88.9% (active)	13.8%	-15.4% (active)	69.2%	3.16% (active)	5.11% (active)	1.8% (active)
COc1cc(C(=O)Nc2cc(OC)c3ccn(C)c3c2)cc2c1C[C@]1(C)CC[C@@H](O)C(C)(C)[C@H]1O2	-7.94% (active)	33.5%	46.8%	-5.02% (active)	36.9%	18%	-23.1% (active)	5.35% (active)	-8.72% (active)	11.5%
COc1cc(N=Nc2cc(S(=O)(=O)O)cc3cc(S(=O)(=O)O)cc(O)c23)c(C)cc1N=Nc1c(S(=O)(=O)O)cc2cc(Nc3ccccc3)ccc2c1O	103%	107%	103%	81.3%	91.1%	108%	108%	100%	86.8%	76.5%

From PubChem BioAssay (NCI)
